In PMC11006913:
Residue numbers refer to the chain shown, from its start.

Molecular target: T1, PAX4 (Homo sapiens, UniProt O43316 9-242, F177Y)
T1 sequence: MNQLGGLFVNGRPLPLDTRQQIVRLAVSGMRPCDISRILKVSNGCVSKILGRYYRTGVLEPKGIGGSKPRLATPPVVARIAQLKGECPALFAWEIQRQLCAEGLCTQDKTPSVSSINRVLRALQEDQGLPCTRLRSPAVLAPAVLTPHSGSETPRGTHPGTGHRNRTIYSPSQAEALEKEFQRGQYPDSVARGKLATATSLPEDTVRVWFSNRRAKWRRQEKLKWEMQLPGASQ
Experiment: PBM; 200 nM protein, PBS
Conditions: dsDNA, one strand shown

Row | Sequence | binding signal
1 | TAATTTAA | 11 upbm affinity estimate (log intensity, higher = more binding, comparable within an allelic series)
2 | ACCGCCCG | 9.01 upbm affinity estimate (log intensity, higher = more binding, comparable within an allelic series)
3 | CAGCCTTC | 9.15 upbm affinity estimate (log intensity, higher = more binding, comparable within an allelic series)
4 | CCGGGAGC | 9.2 upbm affinity estimate (log intensity, higher = more binding, comparable within an allelic series)

Molecular target: ALX3 (Homo sapiens, UniProt O95076 139-225, L168Q)
Experiment: PBM; 200 nM protein, PBS
Conditions: dsDNA, one strand shown

ALX3 (Homo sapiens, UniProt O95076 139-225, L168Q), sequence (O95076 139-225 L168Q): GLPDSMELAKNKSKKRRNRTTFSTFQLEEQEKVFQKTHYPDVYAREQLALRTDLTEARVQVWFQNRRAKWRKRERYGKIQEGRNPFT

Row | Sequence | binding signal
5 | TAATTTAA | 10.2 upbm affinity estimate (log intensity, higher = more binding, comparable within an allelic series)
6 | AGCAGCCC | 7.67 upbm affinity estimate (log intensity, higher = more binding, comparable within an allelic series)
7 | AGCCCTCC | 7.75 upbm affinity estimate (log intensity, higher = more binding, comparable within an allelic series)
8 | CAGCCTTC | 7.82 upbm affinity estimate (log intensity, higher = more binding, comparable within an allelic series)
9 | AATTAAAA | 10.3 upbm affinity estimate (log intensity, higher = more binding, comparable within an allelic series)

Molecular target: HOXC9 (Homo sapiens, UniProt P31274 178-260, R222W)
Experiment: PBM; 200 nM protein, PBS
Conditions: dsDNA, one strand shown

HOXC9, sequence (P31274 178-260 R222W): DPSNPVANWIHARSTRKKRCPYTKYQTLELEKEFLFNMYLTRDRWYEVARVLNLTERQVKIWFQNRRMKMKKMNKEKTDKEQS

Row | Sequence | binding signal
10 | CGCGGTGC | 9.74 upbm affinity estimate (log intensity, higher = more binding, comparable within an allelic series)
11 | CTCGCGAG | 9.89 upbm affinity estimate (log intensity, higher = more binding, comparable within an allelic series)
12 | TAATTTAA | 10.9 upbm affinity estimate (log intensity, higher = more binding, comparable within an allelic series)
13 | AGCAGCCC | 9.61 upbm affinity estimate (log intensity, higher = more binding, comparable within an allelic series)
14 | GCCCGAGC | 9.78 upbm affinity estimate (log intensity, higher = more binding, comparable within an allelic series)
15 | AGCCCTCC | 9.65 upbm affinity estimate (log intensity, higher = more binding, comparable within an allelic series)
16 | CCAGTGGG | 9.57 upbm affinity estimate (log intensity, higher = more binding, comparable within an allelic series)
17 | CAGACGGC | 9.64 upbm affinity estimate (log intensity, higher = more binding, comparable within an allelic series)
18 | ACCGCCCG | 9.71 upbm affinity estimate (log intensity, higher = more binding, comparable within an allelic series)
19 | GGTAATAA | 10.9 upbm affinity estimate (log intensity, higher = more binding, comparable within an allelic series)
20 | GGCGCGCC | 9.82 upbm affinity estimate (log intensity, higher = more binding, comparable within an allelic series)
21 | CAGCCTTC | 9.69 upbm affinity estimate (log intensity, higher = more binding, comparable within an allelic series)
22 | GACCTCGC | 9.76 upbm affinity estimate (log intensity, higher = more binding, comparable within an allelic series)
23 | CCCTCCAG | 9.74 upbm affinity estimate (log intensity, higher = more binding, comparable within an allelic series)
24 | CCGGCTAG | 9.7 upbm affinity estimate (log intensity, higher = more binding, comparable within an allelic series)
25 | CCGGGAGC | 9.58 upbm affinity estimate (log intensity, higher = more binding, comparable within an allelic series)
26 | TAAGATGA | 10.2 upbm affinity estimate (log intensity, higher = more binding, comparable within an allelic series)
27 | ATTTACGA | 10.9 upbm affinity estimate (log intensity, higher = more binding, comparable within an allelic series)
28 | CCCCTCAC | 9.75 upbm affinity estimate (log intensity, higher = more binding, comparable within an allelic series)
29 | CAAGCTCG | 9.62 upbm affinity estimate (log intensity, higher = more binding, comparable within an allelic series)
30 | CCAGTCGG | 9.69 upbm affinity estimate (log intensity, higher = more binding, comparable within an allelic series)

Molecular target: ALX3 (Homo sapiens, UniProt O95076 139-225, L168V)
Experiment: PBM; 200 nM protein, PBS
Conditions: dsDNA, one strand shown

ALX3 (Homo sapiens, UniProt O95076 139-225, L168V), sequence (O95076 139-225 L168V): as the sequence (O95076 139-225 L168Q) above, with Q30V counted along it

Row | Sequence | binding signal
31 | TAATTTAA | 9.7 upbm affinity estimate (log intensity, higher = more binding, comparable within an allelic series)
32 | AGCAGCCC | 7.75 upbm affinity estimate (log intensity, higher = more binding, comparable within an allelic series)
33 | AGCCCTCC | 7.79 upbm affinity estimate (log intensity, higher = more binding, comparable within an allelic series)
34 | CAGCCTTC | 7.71 upbm affinity estimate (log intensity, higher = more binding, comparable within an allelic series)
35 | AATTAAAA | 9.86 upbm affinity estimate (log intensity, higher = more binding, comparable within an allelic series)

Molecular target: MSX2 (Homo sapiens, UniProt P35548 130-214, F161Y)
Experiment: PBM; 200 nM protein, PBS
Conditions: dsDNA, one strand shown

MSX2, sequence (P35548 130-214 F161Y): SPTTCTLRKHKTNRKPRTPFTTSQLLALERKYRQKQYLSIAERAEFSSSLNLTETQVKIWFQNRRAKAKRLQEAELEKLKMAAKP

Row | Sequence | binding signal
36 | CGCGGTGC | 9.68 upbm affinity estimate (log intensity, higher = more binding, comparable within an allelic series)
37 | AGCCCTCC | 9.49 upbm affinity estimate (log intensity, higher = more binding, comparable within an allelic series)
38 | GGCGCGCC | 10 upbm affinity estimate (log intensity, higher = more binding, comparable within an allelic series)
39 | CCGGCTAG | 9.36 upbm affinity estimate (log intensity, higher = more binding, comparable within an allelic series)

Molecular target: T2, PAX4 (Homo sapiens, UniProt O43316 9-242, R227W)
T2 sequence: T1 sequence with Y169F, R219W
Experiment: PBM; 200 nM protein, PBS
Conditions: dsDNA, one strand shown

Row | Sequence | binding signal
40 | TAATTTAA | 10.9 upbm affinity estimate (log intensity, higher = more binding, comparable within an allelic series)
41 | ACCGCCCG | 9.19 upbm affinity estimate (log intensity, higher = more binding, comparable within an allelic series)
42 | CAGCCTTC | 9.26 upbm affinity estimate (log intensity, higher = more binding, comparable within an allelic series)
43 | CCGGGAGC | 9.25 upbm affinity estimate (log intensity, higher = more binding, comparable within an allelic series)

Molecular target: HOXA4 (Homo sapiens, UniProt Q00056 201-287, W262F)
Experiment: PBM; 200 nM protein, PBS
Conditions: dsDNA, one strand shown

HOXA4, sequence (Q00056 201-287 W262F): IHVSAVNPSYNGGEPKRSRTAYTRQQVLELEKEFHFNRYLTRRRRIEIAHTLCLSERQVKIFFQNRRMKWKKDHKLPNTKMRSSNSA

Row | Sequence | binding signal
44 | AATAGGTG | 10.3 upbm affinity estimate (log intensity, higher = more binding, comparable within an allelic series)
45 | AGTCTTTA | 10.4 upbm affinity estimate (log intensity, higher = more binding, comparable within an allelic series)
46 | CACGATCA | 10.3 upbm affinity estimate (log intensity, higher = more binding, comparable within an allelic series)
47 | GTTCTTAA | 10.5 upbm affinity estimate (log intensity, higher = more binding, comparable within an allelic series)
48 | ATGACAGC | 10.5 upbm affinity estimate (log intensity, higher = more binding, comparable within an allelic series)
49 | AAGATTAC | 10.4 upbm affinity estimate (log intensity, higher = more binding, comparable within an allelic series)
50 | CATTTGGG | 10.3 upbm affinity estimate (log intensity, higher = more binding, comparable within an allelic series)
51 | CGCTTAAC | 10.3 upbm affinity estimate (log intensity, higher = more binding, comparable within an allelic series)

Molecular target: ALX3 (Homo sapiens, UniProt O95076 139-225, N203S)
Experiment: PBM; 200 nM protein, PBS
Conditions: dsDNA, one strand shown

ALX3 (Homo sapiens, UniProt O95076 139-225, N203S), sequence (O95076 139-225 N203S): as the sequence (O95076 139-225 L168Q) above, with Q30L, N65S counted along it

Row | Sequence | binding signal
52 | TAATTTAA | 8.64 upbm affinity estimate (log intensity, higher = more binding, comparable within an allelic series)
53 | AGCAGCCC | 7.72 upbm affinity estimate (log intensity, higher = more binding, comparable within an allelic series)
54 | AGCCCTCC | 7.76 upbm affinity estimate (log intensity, higher = more binding, comparable within an allelic series)
55 | CAGCCTTC | 7.68 upbm affinity estimate (log intensity, higher = more binding, comparable within an allelic series)
56 | TAAGATGA | 8.25 upbm affinity estimate (log intensity, higher = more binding, comparable within an allelic series)

Molecular target: PRRX1 (Homo sapiens, UniProt P54821 80-166)
Experiment: PBM; 200 nM protein, PBS
Conditions: dsDNA, one strand shown

PRRX1, sequence (P54821 80-166): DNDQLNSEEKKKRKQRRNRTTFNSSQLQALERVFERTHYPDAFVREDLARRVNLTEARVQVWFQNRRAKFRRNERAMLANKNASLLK

Row | Sequence | binding signal
57 | TAATTTAA | 13.3 upbm affinity estimate (log intensity, higher = more binding, comparable within an allelic series)
58 | CAGACGGC | 9.37 upbm affinity estimate (log intensity, higher = more binding, comparable within an allelic series)
59 | GGCGCGCC | 9.73 upbm affinity estimate (log intensity, higher = more binding, comparable within an allelic series)
60 | ATATTGAC | 11.4 upbm affinity estimate (log intensity, higher = more binding, comparable within an allelic series)
61 | CCCCTCAC | 9.53 upbm affinity estimate (log intensity, higher = more binding, comparable within an allelic series)
